The record followed here is PubChem BioAssay (NCI).

Where “and” joins values, the source holds several entries; their conditions need not be identical. Equal values may be shown once. Compounds without any hit were thinned out: in the full panel of roughly 83,000, 20% have a hit.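 Results are percent growth after 48 hours of single-concentration exposure. 100 means growth as in untreated cells, lower positive values show inhibition; negative values down to -100 show cell death.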 Calls of active or inactive are those of the source. The calls were made as follows: active = growth percent below 10; inactive = the rest.

Common to all, as to assay: NCI-60 one-dose screen, 48 h (100 = growth as untreated, 0 = no growth, -100 = all killed)
Details in all cases: 10 µM unless noted

Assay [1] concerns T-47D breast.
The subject of assay [2] is BT-549 breast.
The subject of assay [3] is MDA-MB-435 melanoma.
Assay [4] concerns SW-620 colon.
Assay [5] deals with MCF7 breast.
Assay [6] relates to HCT-116 colon.
Assay [7] relates to HCC-2998 colon.
The subject of assay [8] is KM12 colon.

For `CN1C(=O)/C(=C/c2ccc(C(=O)Nc3ncc(Cc4ccccc4Cl)s3)cc2)SC1=S`, the growth in assay [1] is 63.4% (inactive); in assay [2], 69.5% (inactive); in assay [3], -18.5% (active); in assay [4], 62% (inactive); in assay [5], 61.8% (inactive); in assay [6], 63.6% (inactive). The growth was 77.5% (inactive) in assay [7] and 46.1% (inactive) in assay [8].

Turning to `CCCCCCCCn1ccc2cc(NC(=O)CN3CCN(c4nc(C)cc(N5CCCCC5)n4)CC3)ccc21`, the growth in assay [1] is 79.6% (inactive); in assay [2], 83.4% (inactive); in assay [3], 92.4% (inactive); in assay [4], 87.6% (inactive); in assay [5] it was 70.8% (inactive); in assay [6] it was 76% (inactive). In addition, the growth in assay [7] is 117% (inactive); in assay [8], 86.4% (inactive).

On to `Cc1ccc(Nc2nc(-c3cc(O)c(C)c(C)c3O)cs2)cc1`, for which the growth is 35.5% (inactive) in assay [1]; 98.1% (inactive) in assay [2]; 66.4% (inactive) in assay [3]; 111% (inactive) in assay [4]; 71.9% (inactive) in assay [5]; 105% (inactive) in assay [6]. Also, the growth in assay [7] is 112% (inactive); in assay [8] it was 60.9% (inactive).

As to `Cc1ccc(C(=O)N(CCCN)[C@@H](c2nc3cc(Cl)ccc3c(=O)n2Cc2ccccc2)C(C)C)cc1`, the growth in assay [1] is -41.7% (active); in assay [2], 24.2% (inactive); in assay [3], -89.9% (active); in assay [4] it was -77.6% (active); in assay [5], -61.2% (active); in assay [6], -77.9% (active). For the same compound, the growth is -74.4% (active) in assay [7] and -45.8% (active) in assay [8].

Regarding `CCCCSc1ccc2nc(-c3ccc(OCCCN=C(N)N)cc3)cn2c1`, the growth in assay [1] is 90.7% (inactive); in assay [2] it was 54.2% (inactive); in assay [3] it was 47.6% (inactive); in assay [4] it was 83.5% (inactive); in assay [5], 47% (inactive); in assay [6] it was 42.2% (inactive). In addition, the growth in assay [7] was 59.2% (inactive); in assay [8], 34.3% (inactive).

Take `CC(=O)c1c(C)nc(SCC(=O)Nc2ccc(Cl)cc2)n1-c1ccc(Cl)cc1`: the growth in assay [1] was 72.1% (inactive); in assay [2], 92.1% (inactive); in assay [3], 89.6% (inactive); in assay [4], 87.6% (inactive); in assay [5], 82.9% (inactive); in assay [6], 67.7% (inactive). In addition, the growth in assay [7] was 102% (inactive); in assay [8], 98.5% (inactive).

`Cc1nc2sc(C(=O)Nc3cccc4ccccc34)c(N)c2cc1C(=O)/C=C/c1ccccc1`: the growth was 14.5% (inactive) in assay [1]; -31.1% (active) in assay [2]; 1.56% (active) in assay [3]; -8.3% (active) in assay [4]; 4.27% (active) in assay [5]; -52.8% (active) in assay [6]. In addition, the growth in assay [7] was -85.4% (active); in assay [8], -43.7% (active).

For the compound `Clc1ccc(Nc2nc(Nc3ccc(Cl)cc3)nc(Nc3ccc(-c4cc(-c5cccc(Cl)c5)on4)cc3)n2)cc1`, the growth in assay [1] is 83.3% (inactive); in assay [2] it was 98.6% (inactive); in assay [3] it was 104% (inactive); in assay [4], 96.6% (inactive); in assay [5], 86.6% (inactive); in assay [6] it was 99.6% (inactive). The growth was 121% (inactive) in assay [7] and 104% (inactive) in assay [8].

For the compound `CN(C)CCN1C(=O)c2c(c3c4ccccc4n4c3c3c2c2ccccc2n3C2CC(O)C(O)C4(C)O2)C1=O` (stereo not given), the growth in assay [1] is 30.1% (inactive); in assay [2] it was 62.9% (inactive); in assay [3] it was 32.1% (inactive); in assay [4] it was 18.5% (inactive); in assay [5], 6.41% (active); in assay [6], 22.4% (inactive). In addition, the growth in assay [7] is 26.4% (inactive); in assay [8], 34.2% (inactive).

Regarding `O=C(Nc1ccc(Cl)c(Cl)c1)Nc1ccc(Cl)c(Cl)c1`, the growth is -51.5% (active) and 12.6% (inactive) in assay [1]; -83.3% (active) and 37.7% (inactive) in assay [2]; -80.9% (active) and 13.6% (inactive) in assay [3]; -60.5% (active) and 19.3% (inactive) in assay [4]; -75.9% (active) and 13.6% (inactive) in assay [5]; -89.9% (active) and 4.25% (active) in assay [6]. Besides, the growth in assay [7] was -95.9% (active) and 22.8% (inactive); in assay [8] it was -96.3% (active) and 14% (inactive).

With `Cc1ccc(/C=C(\C#N)c2cc3ccccc3[nH]2)cc1`, the growth is 36.1% (inactive) in assay [1]; 56.9% (inactive) in assay [2]; -5.1% (active) in assay [3]; 16.4% (inactive) in assay [4]; 22.4% (inactive) in assay [5]; 32.5% (inactive) in assay [6]. Also, the growth is 65.9% (inactive) in assay [7] and 31.7% (inactive) in assay [8].

Consider `OCc1cc(CN2CCCCC2)c(O)c2ncccc12`, for which the growth was 57.4% (inactive) in assay [1]; 59.7% (inactive) in assay [2]; 77% (inactive) in assay [3]; 39.7% (inactive) in assay [4]; 44.7% (inactive) in assay [5]; 44.1% (inactive) in assay [6]. For the same compound, the growth in assay [7] is 51.6% (inactive); in assay [8], 30.2% (inactive).

Regarding `CN1CCN(C(=O)OCc2nc3c(N4CCOCC4)nc(Cl)nc3n2C)CC1`, the growth is -29.3% (active) in assay [1]; -84.2% (active) in assay [2]; -55.4% (active) in assay [3]; -84.9% (active) in assay [4]; -45.9% (active) in assay [5]; -88.5% (active) in assay [6]. Further, the growth in assay [7] is -9.16% (active); in assay [8] it was 15.5% (inactive).

For the compound `COC1/C=C/OC2(C)Oc3c(C)c(O)c4c(O)c(c(C=NOC(c5ccccc5)c5ccccc5)c(O)c4c3C2=O)NC(=O)/C(C)=C/C=C/C(C)C(O)C(C)C(O)C(C)C(OC(C)=O)C1C` (stereo not given), the growth in assay [1] was -82.7% (active); in assay [2] it was 32.7% (inactive); in assay [3], 11.5% (inactive); in assay [4] it was 18.3% (inactive); in assay [5] it was 10.9% (inactive); in assay [6] it was 10.9% (inactive). Further, the growth in assay [7] is -38.8% (active); in assay [8], 5.8% (active).

For the compound `Nc1ncnc2c1C(c1ccc([N+](=O)[O-])cc1)c1sc3c(F)cccc3c1O2` (stereo not given), the growth in assay [1] was 71.7% (inactive); in assay [2], 111% (inactive); in assay [3] it was 101% (inactive); in assay [4] it was 98.3% (inactive); in assay [5], 21.9% (inactive); in assay [6], 101% (inactive). Also, the growth in assay [7] is 115% (inactive); in assay [8], 92.8% (inactive).
